Compound activity: PubChem, The Scripps Research Institute Molecular Screening Center
MITF inh = inhibitors of human MITF; 0.91% of 650,000 active; inhibition, % at 2.6 µM; O75030; AlphaScreen MITF homodimerization, bead proximity signal; in the data active = inhibition above about 50%
GPR151 activ = human GPR151 activation. Q8TDV0. 1% of 650,000 active. AID 1508602. PathHunter beta-arrestin GPR151 cells, luminescence. activation, % at 11.2 µM; in the data active = activation above about 4.9%
TEAD-YAP inh = TEAD-YAP interaction inhibition; 1.4% of 640,000 active; inhibition, % at 9.12 µM; HEK-TIYL cells, TEAD-Gal4/YAP UAS-luciferase luminescence; in the data active = inhibition above about 32%
FBW7 activator = activators of human E3 ligase FBW7 | Q969H0 | AlphaScreen FBW7–phospho-cyclin E peptide binding, activator screen | normalized activity (activation), % at 26.1 µM | 0.13% of 650,000 active | AID 1259310; in the data active = normalized activity above about 1.9%;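 also: purified mutant Fbw7 with reduced substrate affinity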
Target sequence (Q969H0 whole entry, looked up): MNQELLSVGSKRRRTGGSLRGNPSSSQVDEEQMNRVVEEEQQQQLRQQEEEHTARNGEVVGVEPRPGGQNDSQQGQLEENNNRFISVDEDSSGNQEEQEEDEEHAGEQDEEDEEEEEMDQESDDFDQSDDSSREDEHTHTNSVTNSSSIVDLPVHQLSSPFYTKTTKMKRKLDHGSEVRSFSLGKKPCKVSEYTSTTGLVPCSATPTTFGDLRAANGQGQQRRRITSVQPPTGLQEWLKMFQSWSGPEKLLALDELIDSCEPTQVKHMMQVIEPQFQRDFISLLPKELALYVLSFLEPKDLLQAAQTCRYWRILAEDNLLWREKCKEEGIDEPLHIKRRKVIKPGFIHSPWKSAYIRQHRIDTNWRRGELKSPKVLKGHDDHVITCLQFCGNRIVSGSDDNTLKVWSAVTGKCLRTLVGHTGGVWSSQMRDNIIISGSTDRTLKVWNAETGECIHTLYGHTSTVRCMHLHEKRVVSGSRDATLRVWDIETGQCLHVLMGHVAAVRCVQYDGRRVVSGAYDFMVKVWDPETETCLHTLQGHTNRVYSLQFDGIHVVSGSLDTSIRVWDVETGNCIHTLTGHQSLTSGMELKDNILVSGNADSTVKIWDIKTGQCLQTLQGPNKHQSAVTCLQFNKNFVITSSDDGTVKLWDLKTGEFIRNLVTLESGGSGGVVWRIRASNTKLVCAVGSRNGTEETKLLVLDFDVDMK
Numbers stand for hits; 0 = inactive; - = not tested or not shown. In the library only some 3.4% were active in any assay of this set; here they are far more common.

SMILES	MITF inh	GPR151 activ	TEAD-YAP inh	FBW7 activator
CC(=O)c1cccc(-c2nc(NCCN(C(C)C)C(C)C)c3ncn(-c4ccsc4)c3n2)c1	0	0	49	0
N#Cc1ccsc1NC(=O)CSc1nc(-c2ccc(F)cc2)cs1	0	0	0	0
COc1ccc(-c2nc(Nc3ccc(N4CCOCC4)cc3)c3ncn(-c4ccsc4)c3n2)cc1	0	0	38.3	0
COc1cc(C(=O)Nc2ccc3c(c2)oc2ccccc23)cc(OC)c1OC	0	0	57	0
O=C(NC1CCCCC1)c1ccc([N+](=O)[O-])cc1Cl	0	0	39.9	0
Fc1ccc(-c2cc(NC3CC3)nc(-c3ccccn3)n2)cc1	0	0	90	0
O=C1Nc2ccccc2/C1=N/n1c(-c2ccccc2)nc2ccccc2c1=O	0	0	32.3	0
Cc1ccc(O)c(C2=Nc3ccccc3N=C(c3cccc(Br)c3)C2)c1	0	0	0	0
CSc1ccccc1NC(=O)CN(C)CC(=O)Nc1ccc(C(N)=O)cc1	0	0	0	0
O=C(NCc1cccs1)C(=O)NC1CC1	0	0	0	0
CCCCNC(=O)CSc1nc(O)c(C(C)C)c(=O)[nH]1	0	0	0	0
c1ccc(OCCSc2nnc3sc4ccccc4n23)cc1	0	0	71	0
COc1ccc(NC(=O)c2ccc(NC(=O)c3ccc(NC(=O)c4cccc(C)c4)cc3)cc2)cc1	0	0	0	0
O=C(c1cnc(N2CCN(c3ncccn3)CC2)c2ccccc12)N1CCN(Cc2ccc3c(c2)OCO3)CC1	0	0	61	0
Cc1ccc(C(=O)NCCc2ccccc2)cc1	0	0	82	0
CSCC[C@@H]1NC(=O)C/C=C/[C@@H](C)COC(=O)[C@@H](C)COC1=O	0	0	-	0
O=C(NCc1cccnc1)C1CC12CCN(Cc1ccc(-c3ccc(Cl)cc3)o1)CC2 (configuration not stated)	0	0	0	0
CCCC(=O)NC(c1ccccc1OC)c1ccc2cccnc2c1O (configuration not stated)	0	0	76	0
Fc1cccc(-c2cnc3ccc(NCCc4cccnc4)nn23)c1	0	0	65.1	0
O=S(=O)(c1ccc(F)cc1)N1CCN(c2cc(-n3ccnc3)ncn2)CC1	0	0	0	0
Oc1c(C(Nc2ccc(Cl)cc2)c2ccccn2)ccc2cccnc12 (configuration not stated)	69	0	0	0
CCOc1cccc(C2CC(c3cccc(OC)c3)=NC(C(C)C)N2)c1O (configuration not stated)	0	0	36.0	0
COc1cc(/C=N/c2sc3c(c2C#N)CCC3)ccc1OCC(=O)O	0	0	0	0
CC(CC(=O)N1CCC2(CC1)NC(=O)c1cccnc1N2C)n1nnc2ccccc21 (configuration not stated)	0	0	0	0
CCC1CCCCN1C(=O)COC(=O)/C(C#N)=C/c1ccc2c(c1)OCO2 (configuration not stated)	0	0	0	0
SMILES	MITF inh	GPR151 activ	TEAD-YAP inh	FBW7 activator
Cc1cc(C)cc(CN2CCc3nnc(CNC(=O)c4ccccc4)n3CC2)c1	0	0	0	0
CCCCOCC(O)CN1CCN(c2ccc([N+](=O)[O-])cc2[N+](=O)[O-])CC1 (configuration not stated)	0	0	0	0
COc1cccc(/C=C2\SC(=Nc3ccc(O)cc3)NC2=O)c1OC	0	0	46	0
CC(=O)Nc1ccc(Nc2nc(-c3c(C)nc4sccn34)cs2)cc1	0	0	48	0
COc1cc(Nc2nc(Nc3ccc4ncccc4c3)nc3c2ncn3-c2ccsc2)cc(OC)c1OC	0	0	32	0
O=S1(=O)N=C(Nc2ccc(S(=O)(=O)N3CCOCC3)cc2)c2ccccc21	0	0	0	0
Cc1nc(N2CCCC2)c2ccsc2n1	0	0	0	0
CCCOCc1cc(CN2CCCCC2)c(O)c2ncccc12	106.4	0	71.0	0
COc1cc(Nc2nc(Nc3cnccn3)nc3c2ncn3-c2ccsc2)cc(OC)c1OC	0	0	38	0
COc1ccc(NC(=O)Cn2nnc(-c3ccccc3N)n2)cc1	0	0	0	0
Cc1ccc(OCC(=O)Nc2ccccc2I)cc1	0	0	0	0
COc1ccc(S(=O)(=O)Oc2cccc3ccc(C)nc23)cc1OC	0	0	0	1.9
CC1CCc2cc(F)ccc2N1C(=O)CSc1ncccn1 (configuration not stated)	0	0	0	0
COc1cc(N2CCOCC2)ccc1/C=C1\C(=O)NC(=O)N(Cc2ccco2)C1=O	66	0	0	0
CC1=NNC(=O)C1CCc1ccncc1 (configuration not stated)	0	0	0	0
CCOCCn1c(=NC(=O)CC)sc2cc(C)ccc21	0	0	0	0
O=C(NCc1ccccc1Cl)c1ccc(N2CC3CC(C2)c2cccc(=O)n2C3)c(NS(=O)(=O)c2ccc(Br)cc2)c1 (configuration not stated)	0	0	0	0
COc1ccccc1COCC(O)CNC(C)(C)C (configuration not stated)	0	0	0	0
Cc1sc(NC(=O)CCCC(=O)O)c(C(N)=O)c1-c1ccccc1	0	0	45	0
CCOC(=O)C1CCN(c2cc(=O)n(-c3ccc(C)cc3)c(=O)[nH]2)CC1	0	0	0	0
C=CCOC(=O)N1CCC(C(=O)NC(c2ccccc2)c2ccccn2)CC1 (configuration not stated)	0	0	0	0
COc1ccc(N2CC(c3nc(-c4cc(OC)c(OC)c(OC)c4)no3)CC2=O)cc1Cl (configuration not stated)	0	0	0	0
CC[C@@]1(O)C(=O)OCc2c1cc1n(c2=O)Cc2cc3cc(O)ccc3nc2-1	0	0	84	0
Cc1ccc(O)c(N/C=C/C(=O)c2cccs2)c1	0	0	54	0
Cc1ccc(C)c(S(=O)(=O)Nc2ccc3scnc3c2)c1	0	0	39	0
SMILES	MITF inh	GPR151 activ	TEAD-YAP inh	FBW7 activator
O=C(CC(NC1CCCC1)C(=O)O)Nc1ccc(F)cc1 (configuration not stated)	0	0	0	0
CC(N[C@@H]1CCCC[C@H]1O)C(=O)O (some centres not stated)	0	0	0	0
CC(c1ccc([N+](=O)[O-])cc1)c1nc(-c2ccccn2)no1 (configuration not stated)	0	0	67	0
O=C(O)CCNc1cc(N2CCC3(CC2)OCCO3)c2noc3c2c1C(=O)c1ccccc1-3	62.8	0	0	0
CCN(CC)Cc1cccc2cccnc12	0	0	0	0
COC(=O)c1ccc(COC(=O)c2ccccc2I)cc1	0	0	0	0
Cc1ccc(CCC(=O)Nc2ccc(Cl)cn2)o1	0	0	41	0
C/C(CC(=O)Nc1ccc(Br)cc1)=N\NC(=O)c1cccc(C)c1	0	0	0	0
